Compound activity deposited in PubChem BioAssay by The Scripps Research Institute Molecular Screening Center.
Rows were chosen to be rich in hits. Some 3.4% of all compounds tested hit in one or more screens of this group.
FBW7 activator: activators of human E3 ligase FBW7. AlphaScreen FBW7–phospho-cyclin E peptide binding, activator screen. normalized activity (activation), % at 26.1 µM. Q969H0. 0.13% of 650,000 active; in the data active means normalized activity above about 1.9%;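 further: purified mutant Fbw7 with reduced substrate affinity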
MITF primary: inhibitors of human MITF; AlphaScreen MITF homodimerization, bead proximity signal; inhibition, % at 2.6 µM; 0.91% of 650,000 active; AID 1259374; in the data active means inhibition above about 50%
TEAD-YAP block: TEAD-YAP interaction inhibition. HEK-TIYL cells, TEAD-Gal4/YAP UAS-luciferase luminescence. inhibition, % at 9.12 µM. 1.4% of 640,000 active. AID 1259422; in the data active means inhibition above about 32%
GPR151 ag: activators of human GPR151 | PathHunter beta-arrestin GPR151 cells, luminescence | activation, % at 11.2 µM | 1% of 650,000 active | AID 1508602; in the data active means activation above about 4.9%
Of the large screens only hits and unclear results are named; the others gave an inactive call.

CCS(=O)(=O)N1CCN(Cc2ccccc2Br)CC1	none
O=C1CCN(CCOc2ccc(Cl)cc2)CCN1Cc1ccccn1	none
COc1ccc(N2CCN(S(=O)(=O)c3ccc4[nH]c(=O)oc4c3)CC2)cc1	none
COCCCNc1nccn2c(-c3cccc(O)c3)cnc12	TEAD-YAP block 51
O=C(Nc1ncc([N+](=O)[O-])s1)c1ccc(Br)cc1F	TEAD-YAP block 85
Cc1c(Cl)cccc1N1C(=O)CC(Sc2nc3ccccc3s2)C1=O (stereo not drawn)	none
Cn1c2ccccc2n2cc(-c3ccccc3)nc12	none
CCn1c2ccccc2c2cc(CN3CCN(Cc4cc(OC)ccc4O)CC3)ccc21	MITF primary 62
CCOC(=O)C1=C(C)N=c2s/c(=C\c3c(F)cccc3Cl)c(=O)n2C1c1ccc(C)cc1 (stereo not drawn)	none
O=C(CCl)N1CCc2ccccc2C1	none
Cc1ccc(S(=O)(=O)N(CC(=O)NCc2ccncc2)Cc2ccccc2)cc1	FBW7 activator 1.9
CCOc1cc(/C=N/NC(=O)c2cccnc2)cc(Br)c1O	none
COC(=O)c1cc(-c2ccc3c(c2)OCO3)no1	none
Cc1c(O)ccc(/C=N/Nc2ncccc2[N+](=O)[O-])c1O	TEAD-YAP block 71
CCC(C)(C)c1ccc(OCCCC[n+]2ccc(C)cc2)c(C(C)(C)CC)c1	TEAD-YAP block 45.4
COc1ccc(-c2nc3ncnc(Nc4cc(OC)c(OC)c(OC)c4)c3[nH]2)cn1	TEAD-YAP block 46
O=C(c1cccs1)N1CCCC(COCc2ccccc2)C1 (stereo not drawn)	none
CCCCCOc1ccc(/C=c2\sc3nc(=O)c(-c4ccccc4)nn3c2=O)cc1	none
CCOc1ccc(-c2cc(C(=O)N/N=C/c3ccccn3)[nH]n2)cc1	TEAD-YAP block 34
O=C(NCCCCCNC(=O)c1ccncc1)c1ccncc1	none
CCn1c(/C=C2/C(=O)Nc3ccccc32)nc2ccccc2c1=O	none
COc1ccc(Cl)cc1/C=N/NC(=O)c1ccc(C)nc1	none
Fc1ccc(Nc2nccc(-c3cncc(N4CCOCC4)c3)n2)cc1	TEAD-YAP block 68
c1ccc(Nc2nc(NCC3CCCO3)c3ccccc3n2)cc1 (stereo not drawn)	TEAD-YAP block 46.4
Cc1csc(SCC(=O)c2cc(C)n(Cc3cccs3)c2C)n1	TEAD-YAP block 59.2
Cc1c(NC(=O)CN2CCOCC2)c(=O)n(-c2ccccc2)n1C	none
O=C(NN1C(=O)c2ccccc2C1=O)c1ccc2c(c1)C(=O)N(c1cccc([N+](=O)[O-])c1)C2=O	none
Cc1ccc(N(C(=O)c2ccccc2)C2C=CS(=O)(=O)C2)cc1Cl (stereo not drawn)	none
O=C(Cc1ccc(-n2cccc2)cc1)NCc1ccc(F)cc1	TEAD-YAP block 60
CC(=O)Oc1ccc(C2Nc3c(C(=O)O)ccc([N+](=O)[O-])c3C3C=CCC32)cc1 (stereo not drawn)	none
Cc1nn2c(N)cc(-c3ccccc3)nc2c1-c1ccc(Cl)cc1	none
Cc1ccc2c(c1)cc(CN(Cc1ccco1)C(=O)N(C)C)c1nnnn12	none
Cc1cc(C)n2nc(SCC(=O)Nc3ccccc3C(C)(C)C)nc2n1	none
O=C(N/N=C\c1ccc([N+](=O)[O-])s1)c1cncc(Br)c1	TEAD-YAP block 65
c1cc(-c2ccnc(Nc3ccc(-n4cnnc4)cc3)n2)cc(N2CCOCC2)c1	TEAD-YAP block 45
O=C(N/N=C/c1cc(Cl)ccc1O)c1cncc(Br)c1	MITF primary 63
COc1cc2nc(Nc3nc4ccccc4n3C)nc(NC3CC3)c2cc1OC	FBW7 activator 3.6
CCC(=O)Oc1ccc(C(=O)NCc2ccc(C)cc2)cc1	none
O=c1nc(N/N=C/c2cccc(Cl)c2)cn[nH]1	none
CC(C)N(CCNc1nc(-c2ccc(C(=O)NC3CC3)cc2)nc2c1ncn2-c1ccsc1)C(C)C	TEAD-YAP block 60
CCCCOc1ccc2c(C(F)(F)F)cc(=O)oc2c1C	none
Nc1ccc2oc(-c3ccccc3Cl)nc2c1	TEAD-YAP block 42
O=C(NCc1ccncc1)c1ccc2cncc(-c3ccccc3)c2n1	TEAD-YAP block 71
COC(=O)c1ccccc1NC(=O)CCOc1ccc(OC)cc1	TEAD-YAP block 33
CC(C)(C)c1ccc(C(=O)Nc2cc3cc(Br)ccc3oc2=O)cc1	none
CCOC(=O)c1sc(N/N=C/c2ccccc2O)nc1C	TEAD-YAP block 49
CC(NC(=O)CN1CCN(c2cccc(Cl)c2)CC1)c1ccccc1 (stereo not drawn)	none
CN1CCN(c2ncn(-c3ccc(Nc4ncc(F)c(-c5cc(F)cc(N6CCOCC6)c5)n4)cc3)n2)CC1	TEAD-YAP block 77.2
COc1ccc(-c2cc3nc4c(c(NCCN)n3n2)CCC4)cc1OC	none
Cc1cccc(C(=O)Nc2ccc3c(c2)OCCO3)c1[N+](=O)[O-]	none
Cc1ccc(C(C)CCN2CCC3(CCC(CNC(=O)c4ccccc4)O3)CC2)o1 (stereo not drawn)	none
Cc1nnc(CNC(=O)c2cnn(-c3ccccc3)c2C)o1	none
CC1=C/C(=C\c2c(O)[nH]c(=O)[nH]c2=O)C(C)=N1	none
O=C(COC(=O)C12CCC(=O)N1c1ccccc1S2)Nc1cccc2ccccc12 (stereo not drawn)	none
O=S(=O)(CCOc1ccccc1)Nc1ccc2c(c1)Cc1ccccc1-2	none
O=C(Cc1ccccc1)N/N=C/c1ccc(O)c2ncccc12	MITF primary 98
COc1ccc(C(=O)Nc2nc3c(Cl)cccc3s2)c(OC)c1	TEAD-YAP block 78
CCOc1ccc(-c2nnc(SCC(N)=O)n2-c2ccccc2)cc1	none
O=c1[nH]c(/C=C\c2ccc(O)c(O)c2)nc(O)c1[N+](=O)[O-]	MITF primary 85
CC1C=CCC2C(=O)N(c3ccc(Cl)c(F)c3)C(=O)C12 (stereo not drawn)	none
COc1ccc(CC(=O)N2CCC3(CC2)OCc2ccccc2O3)cc1OC	TEAD-YAP block 55
O=c1[nH]c(-c2cc(O)c(O)c(O)c2)nc2sc3c(c12)CCCC3	TEAD-YAP block 60
Nc1ccc(-c2cnc3c(Nc4ccccc4)nccn23)cc1	TEAD-YAP block 53
COc1ccc(NC(=O)CNC(=O)c2nn(-c3ccc(OC)c(OC)c3)c(=O)c3ccccc23)cc1OC	TEAD-YAP block 34
O=C(/C=C/c1cccs1)c1ccc(N2CCOCC2)cc1	TEAD-YAP block 58
COc1ccccc1/C=N/NC(=O)c1ccc(NC(=O)c2ccc(F)cc2)cc1	none
Cc1cccc(OC(C)C(=O)Nc2ccc(S(=O)(=O)N3CCOCC3)cc2)c1 (stereo not drawn)	none
CCN(c1ccccc1)S(=O)(=O)c1ccc2[nH]c(=O)ccc2c1	none
Cc1ccc(NC(=O)c2cc(F)ccc2[N+](=O)[O-])cc1	TEAD-YAP block 52
NC(=O)c1ccc(Nc2nccc(-c3cccc(Nc4ccccc4)c3)n2)cc1	TEAD-YAP block 46
CC(=O)N(C1=C(N2CCOCC2)C(=O)c2ccccc2C1=O)c1ccc(F)c(F)c1	TEAD-YAP block 32.0
COC(=O)[C@H](Cc1ccccc1)NC(=O)OC1C(=O)c2cc(Br)ccc2O[C@H]1c1ccc2c(c1)OCO2 (stereo partly drawn)	none (no result: TEAD-YAP block)
CC(C)n1cnc2c(NCc3nc4ccccc4[nH]3)nc(N3CCN(Cc4ccc5c(c4)OCO5)CC3)nc21	TEAD-YAP block 68
COc1ccc(CN(Cc2ccccn2)S(=O)(=O)c2ccc(F)cc2F)cc1OC	none
O=C(/C=C/c1cccc([N+](=O)[O-])c1)Nc1cccc2c1C(=O)N(c1ccccc1)C2=O	none
